# Assay outcomes deposited in PubChem by National Center for Advancing Translational Sciences (NCATS).
# GLP-1R inv ag: qHTS of GLP-1 Receptor Inverse Agonists (Inhibition Mode) | Glucagon-like peptide 1 receptor (Homo sapiens), P43220 | HEK293 GLP-1R CRE-luciferase, luminescence, 24 h; GLP-1R form is constitutively active | Potency, µM (series often up to 38.3 µM), without a hit: top-dose activity change, negative = inhibition, actives largely listed as inhibitors | actives 1.6% (n = 410,000) | AID 624417, 2012; further: potency means the concentration at half of the fitted maximal effect; on the % scale 0 is the no-effect control and ±100 the full control effect; nearly all actives have a fitted effect of over 55% in size
#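 GLP-1R inverse agonism mode: basal reporter luminescence in engineered HEK293 cells measured after one day of compound exposure at 37 deg C, with a 12 min room-temperature detection step.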
# GLP1R ag: qHTS of GLP-1 Receptor Agonists; HEK293 GLP-1R CRE-luciferase, luminescence, 4-6 h; cells express a hypersensitive GLP-1R form; Potency, µM (top dose mostly 45.6 µM), for inactives: top-dose activation, actives largely listed as activators; actives 0.007% (n = 380,000); AID 624172, 2012; further: potency means the concentration at half of the fitted maximal effect; % of control where 0% means no effect
# TRPML1 ag: qHTS for Agonists of the Human Mucolipin Transient Receptor Potential 1 (TRPML1); Mucolipin-1 (Homo sapiens), Q9GZU1; TRPML1-expressing cells, Ca2+ dye fluorescence, FDSS; activation, % (concentration not given with the values); actives 0.12% (n = 410,000); AID 624414, 2012; in the data active means activation above about 50%; inconclusive means mostly about 30% to 49%; further: 0% is about no effect
# Target sequence (Q9GZU1 whole entry, looked up): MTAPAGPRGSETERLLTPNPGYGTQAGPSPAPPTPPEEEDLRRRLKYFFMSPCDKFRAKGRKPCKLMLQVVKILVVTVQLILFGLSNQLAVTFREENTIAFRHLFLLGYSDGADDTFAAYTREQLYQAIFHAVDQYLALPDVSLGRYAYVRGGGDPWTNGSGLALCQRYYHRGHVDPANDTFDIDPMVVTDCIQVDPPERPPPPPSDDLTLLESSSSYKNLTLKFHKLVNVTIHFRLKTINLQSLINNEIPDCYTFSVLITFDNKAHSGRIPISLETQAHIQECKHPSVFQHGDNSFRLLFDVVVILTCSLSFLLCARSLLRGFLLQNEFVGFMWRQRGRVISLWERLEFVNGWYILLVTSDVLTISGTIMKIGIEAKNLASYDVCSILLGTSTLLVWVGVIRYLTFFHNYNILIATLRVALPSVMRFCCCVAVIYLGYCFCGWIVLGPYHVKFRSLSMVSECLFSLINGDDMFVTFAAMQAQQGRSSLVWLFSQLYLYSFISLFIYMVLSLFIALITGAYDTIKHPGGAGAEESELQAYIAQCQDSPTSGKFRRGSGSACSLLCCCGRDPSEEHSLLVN
#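 Tet-induced TRPML1-DL cells, 1,500 per well, cultured overnight, were loaded with a no-wash Ca2+ dye for 45–90 min. Calcium fluorescence was recorded on the FDSS for 110 s after compound addition, before the EC80 agonist (4 uM 54-4) was added.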
# GLP1R cytotox: qHTS of GLP-1 Receptor Inverse Agonists: Cytotox Screen | HEK293 cAMP-luciferase reporter cells, luminescence, 24 h | Potency, µM (titrated, usually from 38.3 µM), inactives show at the highest dose activity change, negative = inhibition, most hits filed as inhibitors | actives 0.13% (n = 410,000) | AID 624418, 2012;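 further: loss of luciferase light is scored as toxicity; potency means the concentration at half of the fitted maximal effect; on the % scale 0 is the no-effect control and ±100 the full control effect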
#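 1536-well qHTS counterscreen of the MLSMR; 200 cells/uL, 12 h pre-incubation, 23 nL cpd, 24 h at 37 deg C 5% CO2, luciferase detection reagent, 12 min RT, luminescence. Inhibition = undesired.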
# TRPML1 inh: qHTS for Inhibitors of the Human Mucolipin Transient Receptor Potential 1 (TRPML1). Mucolipin-1 (Homo sapiens), Q9GZU1. TRPML1-inducible cells, Ca2+ dye fluorescence, FDSS; stronger effect = lower value; inhibition of EC80 agonist-evoked calcium signal. activity change, negative = inhibition, % (test concentration not listed). actives 0.02% (n = 390,000). AID 624415, 2012; in the data active means activity change below about -50%; inconclusive means between about -30% and that limit;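 further: stimulus is agonist 54-4 at its EC80 concentration; on the % scale 0 is the no-effect control and ±100 the full control effect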
#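 Tet-induced TRPML1-DL cells loaded with Ca8 no-wash calcium dye were read kinetically on FDSS. Compound addition was followed by EC80 agonist 54-4 (4 uM final); inhibition was read over 110 s.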
# Numbers without * were called inactive; ? = inconclusive; nt = no result given. Sampled rows, rich in hits. Any-hit rate of the full collection: about 1.8%. Unless noted, the call rests on the fitted dose curve; in most records, active means well fitted curve in the direction sought with a large enough effect; inconclusive means small, poorly fitted or top-dose-only effect, or another doubt; inactive means no such curve, though single readings can be large; an effect the other way counts as inactive or inconclusive.
SMILES,GLP-1R inv ag,GLP1R ag,TRPML1 ag,GLP1R cytotox,TRPML1 inh
O=C(Cc1ccc(OCCc2ccccc2)cc1)NO,nt,nt,-1,nt,nt
CCc1cc(C(=O)N/N=C/c2ccc(O)cc2)c2ccccc2n1,-2%,16%,3,-4%,12
COc1ccccc1C1CC(c2ccc(NS(C)(=O)=O)cc2)=NN1C(=O)c1ccccc1 (configuration not stated),-20%,5%,1,6%,0
CCN(CC(=O)Nc1ccccc1C(F)(F)F)C(=O)C1CSC2(C)CCC(=O)N12 (configuration not stated),11µM*,9%,0,-10%,-1
Cc1ccccc1-n1nc(CO)c(C(=O)NCc2cccs2)n1,1%,nt,3,6%,-19
CN(C)CCCNC(=O)c1ccc(Cl)c(S(=O)(=O)N2CCCCCC2)c1,10µM*,0%,0,3%,3
CCOc1cc(/C=N/NS(=O)(=O)c2ccccc2)ccc1OS(=O)(=O)c1ccc(C)cc1,8.9µM*,-11%,3,-8%,38
O=C(NCCc1ccccc1Cl)c1cc2ccccn2n1,6%,nt,1,-4%,5
COc1cc2c(NC3CCN(C)CC3)nc(N3CCCN(C)CC3)nc2cc1OCCCCCN(C)C,nt,nt,-1,nt,nt
CCc1ccc(NC(=O)N2CCN(c3nnc(C)c4c(C)n(-c5ccc(Cl)cc5)nc34)CC2)cc1,-14%,nt,3,6%,-22
Cn1c(-c2ccccc2O)cc2ccccc21,10µM*,1%,0,-9%,-15
CN(C)CCNC(=O)c1ccc2c(c1)N(Cc1ccc(F)cc1)CCS2,3.2µM*,-3%,0,1%,7
COC(=O)c1ccc(NC(=O)c2nc(SCc3ccccc3F)ncc2Cl)cc1,nt,nt,0,nt,nt
O=C(CN1C(=O)NC(c2ccccc2)(c2ccccc2)C1=O)N1CCN(c2ccccc2F)CC1,?,-5%,-1,-2%,-10
O=C(CSc1nc2c(c(=O)[nH]1)CN(Cc1ccc3c(c1)OCO3)CC2)Nc1cccc(Cl)c1,-14%,nt,0,-1%,-1
COC(=O)c1c(NC(=O)Cc2coc3cc(C)ccc23)sc2c1CCCC2,5%,nt,1,12%,-12
O=C(Nc1nc(-c2cccs2)cs1)c1cccc(S(=O)(=O)N2CCCCCC2)c1,5.6µM*,-4%,0,2%,3
Clc1ccc2c(c1)C(N1CCNCC1)Cc1ccccc1S2 (configuration not stated),8.9µM*,-16%,3,-10%,-10
COc1ccc(C(CNC(=O)c2cccc(NS(=O)(=O)c3ccccc3)c2)N(C)C)cc1 (configuration not stated),-21%,7%,1,-4%,10
COc1ccc(C(NC(C)=O)c2ccc3cccnc3c2O)c(OC)c1 (configuration not stated),3.5µM*,0%,-1,?,2
O=C(NCC1CCCO1)C(c1cccs1)N(C(=O)c1ccc(-c2ccccc2)[nH]1)C1CCCC1 (configuration not stated),10µM*,-2%,0,-2%,0
O=C(Nc1ccc2nc(N3CCOCC3)sc2c1)c1cc2ccccc2o1,10%,-3%,6,-12%,?
CC1(C(=O)NCc2cccc3ccccc23)CCN1Cc1ccccc1OC(F)F (configuration not stated),13µM*,2%,-1,-15%,nt
O=C(/C=C/c1cccc([N+](=O)[O-])c1)NCCSCc1ccc(Cl)cc1,10µM*,12%,1,-20%,8
Cc1ccc(SCC(Cc2ccccc2)N2CCN(CCc3ccccc3)CCC2=O)cc1 (configuration not stated),nt,nt,3,nt,22
Cc1cc(NC(=O)c2cccn2-c2nnc(N3CCCCC3)s2)ccc1Br,10µM*,nt,2,-11%,?
